Details in all cases: mRNA level, 48 h; actives raise or lower the signal
Read-out in test [1]: Nuclear factor NF-kappa-B p105 subunit (Homo sapiens) (UniProt P19838)
Put plainly: LTEA_HepaRG_NFKB1: Life Technologies and Expression Analysis (LTEA) Assay for Nuclear Factor Kappa B Subunit 1 (NFKB1) using HepaRG (AID 2283521). The essentials: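 Differentiated human HepaRG cells in serum-free induction medium with 0.5% DMSO were exposed for 48 h to eight half-log concentrations, top 100 uM, in duplicate. NFKB1 mRNA measured by Fluidigm TaqMan qRT-PCR, normalised to ACTB, GAPDH and POLR2A; bidirectional fit versus DMSO.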

Read-out in test [2]: Protein phosphatase 2A (PPP2R4), PTPA (gene 5524)
Put plainly: LTEA_HepaRG_PPP2R4: Life Technologies and Expression Analysis (LTEA) Assay for Protein phosphatase 2A (PPP2R4) using HepaRG (AID 2283522). The essentials: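 Using HepaRG cultures maintained in 0.5% DMSO, chemicals are tested 48 h at up to 100 uM in duplicate. Induction or suppression of PPP2R4 mRNA, measured by qRT-PCR, is fitted bidirectionally against the vehicle baseline.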

Read-out in test [3]: Phosphatase and tensin (PTEN), PTEN (gene 5728)
Put plainly: LTEA_HepaRG_PTEN: Life Technologies and Expression Analysis (LTEA) Assay for Phosphatase and tensin (PTEN) using HepaRG (AID 2283523). The essentials: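 Read-out: TaqMan qRT-PCR of PTEN transcript, normalized to three housekeeping genes, fitted in both directions against 0.5% DMSO. Differentiated human HepaRG cultures received chemicals for 48 h, eight-point half-log series topping at 100 uM.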

Read-out in test [4]: solute carrier (SLC22A1), SLC22A1 (gene 6580)
Put plainly: LTEA_HepaRG_SLC22A1: Life Technologies and Expression Analysis (LTEA) Assay for solute carrier (SLC22A1) using HepaRG (AID 2283524). The essentials:
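Transcript level of SLC22A1 quantified by qRT-PCR (normalized to three housekeeping genes) after 48 h chemical exposure of HepaRG cells, eight concentrations up to 100 µM, half-log steps, 0.5% DMSO vehicle. Gain or loss relative to DMSO fitted bidirectionally.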

Read-out in test [5]: Pyruvate Dehydrogenase Kinase 4 (PDK4), PDK4 (gene 5166)
Put plainly: LTEA_HepaRG_PDK4: Life Technologies and Expression Analysis (LTEA) Assay for Pyruvate Dehydrogenase Kinase 4 (PDK4) using HepaRG (AID 2283525). The essentials:
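Readout is qRT-PCR of PDK4 transcript, normalized to three housekeeping genes, with bidirectional fitting against 0.5% DMSO vehicle. Differentiated HepaRG cells were treated 48 h in serum-free induction medium, duplicate wells, eight-point half-log series topping at 100 uM.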

Read-out in test [6]: NAD(P)H dehydrogenase [quinone] 1 (NQO1), NQO1 (gene 1728)
The test can be described thus: LTEA_HepaRG_NQO1: Life Technologies and Expression Analysis (LTEA) Assay for NAD(P)H dehydrogenase [quinone] 1 (NQO1) using HepaRG (AID 2283526). The essentials:
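In this assay, gene expression is read by qRT-PCR after 48 h exposure of HepaRG cells to eight concentrations (max 100 uM, half-log) in 0.5% DMSO. Each chemical runs in duplicate, and activity is scored relative to vehicle.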

Read-out in test [7]: Nuclear factor erythroid 2-related factor 2 (Homo sapiens) (UniProt Q16236)
Put plainly: LTEA_HepaRG_NFE2L2: Life Technologies and Expression Analysis (LTEA) Assay for Nuclear factor erythroid 2-related factor 2 (NFE2L2) Transcription Factor using HepaRG (AID 2283527).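 Also: TaqMan qRT-PCR transcript level normalised to ACTB GAPDH and POLR2A housekeeping genes.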 The essentials: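 NFE2L2 transcript level was read by qRT-PCR (housekeeping ACTB/GAPDH/POLR2A normalisation) after 48 h chemical treatment of HepaRG in serum-free induction medium. Duplicate 8-point half-log curves, top 100 uM, 0.5% DMSO vehicle; up- or down-regulation fitted against vehicle.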

Read-out in test [8]: succinate dehydrogenase complex iron sulfur subunit B (SDHB), SDHB (gene 6390)
Put plainly: LTEA_HepaRG_SDHB: Life Technologies and Expression Analysis (LTEA) Assay for succinate dehydrogenase complex iron sulfur subunit B (SDHB) using HepaRG (AID 2283528). The essentials:
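HepaRG cells (~100,000/well, plated 48 h) exposed in duplicate for 48 h in serum-free induction medium to 8-point half-log series from 100 uM in 0.5% DMSO; mRNA by qRT-PCR normalised to ACTB, GAPDH, POLR2A; bidirectional fit versus DMSO.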

Read-out in test [9]: Signal transducer and activator of transcription 3 (Homo sapiens) (UniProt P40763)
The test can be described thus: LTEA_HepaRG_STAT3: Life Technologies and Expression Analysis (LTEA) Assay for Signal transducer and activator of transcription (STAT3) using HepaRG (AID 2283529). The essentials:
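STAT3 transcript quantified by qRT-PCR against three housekeeping genes (ACTB, GAPDH, POLR2A), fitted both directions relative to DMSO. HepaRG cultures exposed 48 h to eight half-log concentrations, top 100 uM, 0.5% DMSO, serum-free induction medium.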

Read-out in test [10]: solute carrier (SLCO1B1), SLCO1B1 (gene 10599)
The test can be described thus: LTEA_HepaRG_SLCO1B1: Life Technologies and Expression Analysis (LTEA) Assay for solute carrier (SLCO1B1) using HepaRG (AID 2283530). The essentials: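 SLCO1B1 transcript levels were quantified by TaqMan qRT-PCR using three housekeeping genes for normalization. This followed 48 h chemical exposure (100 uM top, half-log, 8 points, 0.5% DMSO) of HepaRG liver cells, with gain or loss fitted relative to DMSO.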

Read-out in test [11]: sulfotransferase 2A1 (SULT2A1), SULT2A1 (gene 6822)
The test can be described thus: LTEA_HepaRG_SULT2A1: Life Technologies and Expression Analysis (LTEA) Assay for sulfotransferase 2A1 (SULT2A1) using HepaRG (AID 2283531). The essentials:
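Expression change of SULT2A1, by qRT-PCR with three housekeeping-gene normalization, was scored bidirectionally versus DMSO. Cells: differentiated HepaRG, dosed in duplicate for 48 h across 8 points, highest 100 µM, half-log dilution, 0.5% DMSO.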

Read-out in test [12]: Transforming Growth Factor (TGFB1), TGFB1 (gene 7040)
The test can be described thus: LTEA_HepaRG_TGFB1: Life Technologies and Expression Analysis (LTEA) Assay for Transforming Growth Factor (TGFB1) Transporter using HepaRG (AID 2283533). The essentials: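 TGFB1 transcript measured by qRT-PCR with normalisation to three housekeeping genes (ACTB, GAPDH, POLR2A); human HepaRG line treated in duplicate for 48 hr with an 8-point series topping at 100 uM, 0.5% DMSO vehicle, bidirectionally fitted.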

Read-out in test [13]: TIMP1, TIMP1 (gene 7076)
The test can be described thus: LTEA_HepaRG_TIMP1: Life Technologies and Expression Analysis (LTEA) Assay for TIMP1 using HepaRG (AID 2283534). The essentials:
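Bidirectional change in TIMP1 transcript versus 0.5% DMSO, measured by TaqMan qRT-PCR with three housekeeping genes for normalization. HepaRG human liver cells dosed 48 h in duplicate, top concentration 100 uM with half-log dilutions.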

Read-out in test [14]: Tumor necrosis factor receptor 1 (TNFRSF1A), TNFRSF1A (gene 7132)
The test can be described thus: LTEA_HepaRG_TNFRSF1A: Life Technologies and Expression Analysis (LTEA) Assay for Tumor necrosis factor receptor 1 (TNFRSF1A) using HepaRG (AID 2283535). The essentials: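 mRNA measured by qRT-PCR (TaqMan, Fluidigm arrays) against ACTB/GAPDH/POLR2A housekeepers after 48 h chemical exposure of HepaRG cells. Top concentration 100 uM, half-log 8-point series, duplicates; vehicle 0.5% DMSO, both fit directions.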

Read-out in test [15]: UDP glucuronosyltransferase (UGT1A1), UGT1A1 (gene 54658)
Put plainly: LTEA_HepaRG_UGT1A1: Life Technologies and Expression Analysis (LTEA) Assay for UDP glucuronosyltransferase (UGT1A1) using HepaRG (AID 2283538). The essentials:
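mRNA induction or loss of UGT1A1, by TaqMan qRT-PCR, in duplicate HepaRG wells after 48 h exposure to half-log dilutions topping at 100 uM; DMSO (0.5%) served as baseline.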

Read-out in test [16]: UDP glucuronosyltransferase (UGT1A6), UGT1A6 (gene 54578)
Put plainly: LTEA_HepaRG_UGT1A6: Life Technologies and Expression Analysis (LTEA) Assay for UDP glucuronosyltransferase (UGT1A6) using HepaRG (AID 2283539). The essentials: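 Expression was quantified by TaqMan qRT-PCR on Fluidigm arrays with ACTB/GAPDH/POLR2A normalization and bidirectional fitting against 0.5% DMSO. HepaRG cells (~100,000/well) were treated in duplicate for 48 h at eight half-log concentrations up to 100 uM in serum-free induction medium.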

Read-out in test [17]: X-box binding protein 1 (XBP1), XBP1 (gene 7494)
The test can be described thus: LTEA_HepaRG_XBP1: Life Technologies and Expression Analysis (LTEA) Assay for X-box binding protein 1 (XBP1) using HepaRG (AID 2283540). The essentials: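 XBP1 transcript by qRT-PCR (housekeeping-normalized: ACTB, GAPDH, POLR2A) after 48 h chemical treatment of HepaRG cells, 8-point half-log series topping at 100 uM, vehicle 0.5% DMSO. Gain and loss of signal fitted relative to DMSO.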

Read-out in test [18]: Thyroid Hormone Responsive (THRSP), THRSP (gene 7069)
The test can be described thus: LTEA_HepaRG_THRSP: Life Technologies and Expression Analysis (LTEA) Assay for Thyroid Hormone Responsive (THRSP) using HepaRG (AID 2283536). The essentials: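 THRSP transcript quantified by Fluidigm qRT-PCR against three housekeeping genes after 48 h chemical exposure of HepaRG cells in serum-free induction medium; eight-point half-log series, top 100 uM, 0.5% DMSO vehicle, duplicate wells.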

Read-out in test [19]: Cellular tumor antigen p53 (Homo sapiens) (UniProt P04637)
Put plainly: LTEA_HepaRG_TP53: Life Technologies and Expression Analysis (LTEA) Assay for Tumor Protein P53 (TP53) using HepaRG (AID 2283537). The essentials:
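Differentiated HepaRG cells in serum-free induction medium exposed 48 h in duplicate to 8 half-log concentrations, top 100 uM, 0.5% DMSO. TP53 mRNA by TaqMan qRT-PCR (Fluidigm), normalized to ACTB, GAPDH, POLR2A; fitted bidirectionally versus DMSO.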

Read-out in test [20]: Transforming Growth Factor (TGFA), TGFA (gene 7039)
The test can be described thus: LTEA_HepaRG_TGFA: Life Technologies and Expression Analysis (LTEA) Assay for Transforming Growth Factor (TGFA) using HepaRG (AID 2283532). The essentials: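 TGFA transcript quantified by qRT-PCR (Fluidigm arrays) against three housekeeping genes, after 48 hours chemical treatment of HepaRG cells. Top concentration 100 uM with half-log dilutions, 8 points, duplicates, 0.5% DMSO.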

The source made the active and inactive calls. The calls were made as follows: active = hit-call score of the fitted dose curve at least 0.9, where 1 is the maximum; inactive = score below 0.9.

Nuclear factor NF-kappa-B p105 subunit (Homo sapiens), sequence (P19838 whole entry, looked up): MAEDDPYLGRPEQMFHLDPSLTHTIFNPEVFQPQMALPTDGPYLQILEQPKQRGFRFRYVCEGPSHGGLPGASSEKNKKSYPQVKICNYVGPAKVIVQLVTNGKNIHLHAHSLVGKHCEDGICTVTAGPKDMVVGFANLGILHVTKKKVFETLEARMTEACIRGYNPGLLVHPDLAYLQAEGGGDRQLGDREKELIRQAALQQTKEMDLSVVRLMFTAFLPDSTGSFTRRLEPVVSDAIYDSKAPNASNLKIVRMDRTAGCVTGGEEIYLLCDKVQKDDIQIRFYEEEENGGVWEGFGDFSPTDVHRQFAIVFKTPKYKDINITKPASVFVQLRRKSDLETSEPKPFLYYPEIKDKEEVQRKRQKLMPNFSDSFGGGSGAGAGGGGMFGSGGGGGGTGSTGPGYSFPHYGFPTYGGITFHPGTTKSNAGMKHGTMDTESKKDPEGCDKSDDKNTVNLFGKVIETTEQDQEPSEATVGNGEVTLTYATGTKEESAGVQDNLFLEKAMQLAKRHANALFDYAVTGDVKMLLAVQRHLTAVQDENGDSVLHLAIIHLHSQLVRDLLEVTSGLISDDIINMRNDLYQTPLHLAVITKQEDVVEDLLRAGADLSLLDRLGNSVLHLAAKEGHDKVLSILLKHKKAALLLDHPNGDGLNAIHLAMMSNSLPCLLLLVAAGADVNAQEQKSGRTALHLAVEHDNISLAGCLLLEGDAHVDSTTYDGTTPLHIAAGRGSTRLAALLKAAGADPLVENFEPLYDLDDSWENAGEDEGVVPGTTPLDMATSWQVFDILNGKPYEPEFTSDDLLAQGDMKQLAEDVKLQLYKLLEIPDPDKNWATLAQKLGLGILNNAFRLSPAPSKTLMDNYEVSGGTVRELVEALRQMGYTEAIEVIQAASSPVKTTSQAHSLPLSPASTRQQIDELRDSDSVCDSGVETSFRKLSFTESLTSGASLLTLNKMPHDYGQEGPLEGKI
Signal transducer and activator of transcription 3 (Homo sapiens), sequence (P40763 whole entry, looked up): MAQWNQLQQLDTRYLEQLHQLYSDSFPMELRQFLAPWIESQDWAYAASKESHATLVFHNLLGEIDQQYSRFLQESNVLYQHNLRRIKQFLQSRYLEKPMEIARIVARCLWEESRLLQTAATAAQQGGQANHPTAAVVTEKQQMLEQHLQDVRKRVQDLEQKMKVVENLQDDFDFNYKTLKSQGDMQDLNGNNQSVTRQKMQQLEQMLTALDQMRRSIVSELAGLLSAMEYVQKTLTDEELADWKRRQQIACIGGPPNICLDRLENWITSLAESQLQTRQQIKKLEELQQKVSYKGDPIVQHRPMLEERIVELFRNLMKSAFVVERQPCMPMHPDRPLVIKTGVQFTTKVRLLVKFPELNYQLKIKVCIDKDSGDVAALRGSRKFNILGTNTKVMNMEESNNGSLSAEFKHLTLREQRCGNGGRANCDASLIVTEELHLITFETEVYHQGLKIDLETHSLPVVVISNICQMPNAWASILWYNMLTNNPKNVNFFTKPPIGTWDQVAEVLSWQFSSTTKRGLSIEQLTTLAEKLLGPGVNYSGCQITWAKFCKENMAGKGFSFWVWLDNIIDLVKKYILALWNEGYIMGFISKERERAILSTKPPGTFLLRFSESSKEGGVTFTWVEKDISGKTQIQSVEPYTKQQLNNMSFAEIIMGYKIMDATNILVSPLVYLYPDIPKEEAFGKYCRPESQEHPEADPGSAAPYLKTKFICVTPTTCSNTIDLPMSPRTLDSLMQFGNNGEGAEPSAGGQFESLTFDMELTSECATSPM
Nuclear factor erythroid 2-related factor 2 (Homo sapiens), sequence (Q16236 whole entry, looked up): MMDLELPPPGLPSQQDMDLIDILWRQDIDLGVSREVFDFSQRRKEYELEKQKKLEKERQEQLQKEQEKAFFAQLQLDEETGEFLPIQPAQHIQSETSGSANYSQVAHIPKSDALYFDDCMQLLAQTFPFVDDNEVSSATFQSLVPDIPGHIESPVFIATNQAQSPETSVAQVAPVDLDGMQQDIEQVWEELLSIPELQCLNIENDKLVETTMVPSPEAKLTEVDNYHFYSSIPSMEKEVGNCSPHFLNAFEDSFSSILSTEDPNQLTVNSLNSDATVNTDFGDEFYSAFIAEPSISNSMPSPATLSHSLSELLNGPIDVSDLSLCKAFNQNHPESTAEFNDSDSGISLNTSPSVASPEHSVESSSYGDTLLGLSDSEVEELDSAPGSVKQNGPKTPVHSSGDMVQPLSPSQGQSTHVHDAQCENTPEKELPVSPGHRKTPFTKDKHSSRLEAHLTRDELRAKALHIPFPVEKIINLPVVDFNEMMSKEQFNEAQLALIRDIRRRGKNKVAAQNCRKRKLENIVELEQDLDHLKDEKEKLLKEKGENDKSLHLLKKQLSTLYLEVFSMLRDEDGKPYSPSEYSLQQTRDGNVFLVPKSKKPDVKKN
Cellular tumor antigen p53 (Homo sapiens), sequence (P04637 whole entry, looked up): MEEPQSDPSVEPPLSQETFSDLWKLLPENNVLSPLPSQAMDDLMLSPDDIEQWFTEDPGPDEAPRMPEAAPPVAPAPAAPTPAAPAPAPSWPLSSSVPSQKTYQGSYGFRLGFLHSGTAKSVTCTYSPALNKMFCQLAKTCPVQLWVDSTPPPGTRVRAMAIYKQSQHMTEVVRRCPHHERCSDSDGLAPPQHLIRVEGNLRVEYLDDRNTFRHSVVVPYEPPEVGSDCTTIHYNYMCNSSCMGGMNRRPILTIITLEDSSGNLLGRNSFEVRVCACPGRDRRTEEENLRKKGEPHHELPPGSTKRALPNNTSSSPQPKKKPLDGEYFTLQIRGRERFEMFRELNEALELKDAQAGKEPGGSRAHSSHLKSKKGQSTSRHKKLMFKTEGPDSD

Take `Cc1nc(-c2ccccn2)ncc1C(=O)Nn1cc(C)c2cc(F)ccc21`: the outcome in test [1], in test [2], in test [3], in test [5], in [6] and in test [7] was inactive. The call in test [8], in [9], in [10], in test [11], in [12] and in [13] was inactive. The compound was classed as inactive in [14] and in test [17]. Also, the figures for the AC50 in [4], in [15] and in test [16] were 77.7 µM (active), 12 µM (active) and 78.5 µM (active), respectively.

For `CCCCC(CC)C(=O)OCCOCCOCCOC(=O)C(CC)CCCC` (stereo not drawn), the result in test [1], in test [2], in test [3], in test [4], in [5] and in test [6] was inactive. Moreover, the outcome in test [7], in test [8], in test [9], in [10], in [11] and in test [12] was inactive. The result in test [13], in test [18], in test [19], in test [15], in test [16] and in [17] was inactive. Also, in test [14], the AC50 was 78.2 µM (active).

For `OCc1ccccc1`, the result in [1], in [2], in test [3], in test [4], in test [5] and in test [6] was inactive. Moreover, the call in test [7], in [8], in [9], in test [10], in test [11] and in [20] was inactive. Further, the compound was called inactive in test [12], in test [13], in [14], in test [18], in test [15] and in test [16]. Also, the call in test [17] was inactive.

For the compound `OC(Cn1cncn1)(Cn1cncn1)c1ccc(F)cc1F`, the result in [1], in [2], in [3], in [4], in [5] and in [6] was inactive. The compound was called inactive in [7], in [8], in [9], in test [10], in test [11] and in test [12]. Besides, the call in test [13], in test [14], in [19], in [15], in [16] and in [17] was inactive.

The term AC50 denotes the concentration giving half of the maximal activity seen.

The values above are taken from PubChem BioAssay (EPA / NIEHS).
